This is a sample that favours compounds with a hit; in the whole collection about 3.6% have one here.
FBPA Giardia inh = inhibitors of Giardia lamblia fructose-1,6-bisphosphate aldolase; AID 2451; 290,000 tested, 0.71% active; purified Giardia FBPA; Potency, µM (top dose mostly 59.6 µM), most hits filed as inhibitors; A8B2U2; further: nearly all actives have a fitted effect of over 55% in size
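40 nM FBPA preincubated 10 min at RT with compound (up to 57.5 uM final), then substrate plus GAPDH/TPI/NAD/arsenate coupling and diaphorase/resazurin added. Fluorescence read after 20 min at RT, 525/598 nm.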
Sm TGR block = inhibitors of Schistosoma mansoni thioredoxin glutathione reductase; Q962Y6; purified TGR, DTNB reduction, TNB absorbance 405 nm; Potency, µM (titrated, usually from 114 µM), most hits filed as inhibitors; 360,000 tested, 3% active; further: nearly all actives have a fitted effect of over 60% in size
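Kinetic colorimetric format: TGR-catalysed, NADPH-driven DTNB reduction monitored via TNB absorbance. Enzyme dispensed at 20 nM; compound exposure 15 min at room temperature before reaction start.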
AmpC inh no detg = inhibitors of E. coli AmpC beta-lactamase without detergent. P00811. Potency, µM (series often up to 57.1 µM), hits mostly inhibitors. AID 485341. 330,000 tested, 0.52% active. AmpC nitrocefin hydrolysis, absorbance 480 nm, 0.0001% Triton; further: nearly all actives have a fitted effect of over 20% in size
Target sequence (P00811 whole entry, looked up): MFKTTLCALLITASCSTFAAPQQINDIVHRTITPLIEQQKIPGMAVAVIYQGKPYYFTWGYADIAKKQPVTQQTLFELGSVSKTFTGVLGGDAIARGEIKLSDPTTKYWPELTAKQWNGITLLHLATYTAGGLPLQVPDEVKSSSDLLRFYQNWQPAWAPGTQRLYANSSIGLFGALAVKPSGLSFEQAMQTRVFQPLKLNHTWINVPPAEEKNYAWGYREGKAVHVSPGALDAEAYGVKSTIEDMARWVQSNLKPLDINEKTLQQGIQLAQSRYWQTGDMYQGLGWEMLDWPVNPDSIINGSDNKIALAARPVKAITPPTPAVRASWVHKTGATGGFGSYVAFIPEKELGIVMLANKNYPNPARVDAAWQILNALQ
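AmpC (5.3 nM in the dispensed reagent) in 20 mM phosphate pH 7.0 with 0.01% (detergent screen) or 0.0001% Triton X-100 was preincubated with compounds for 15 min at room temperature. Nitrocefin was then added from an 800 uM solution, and hydrolysis was followed at 480 nm.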
AmpC detergent = blocks E. coli AmpC beta-lactamase in detergent assay | P00811 | AmpC hydrolysis of nitrocefin, absorbance 480 nm, 0.01% Triton | Potency, µM (doses to about 114 µM), actives largely listed as inhibitors | 370,000 tested, 0.041% active; further: nearly all actives have a fitted effect of over 25% in size
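20 mM phosphate pH 7.0 + 0.01% (detergent screen) or 0.0001% Triton X-100; 5.3 nM AmpC reagent; cpd preinc 15 min RT; nitrocefin (800 uM stock) to start; A480 q20 s × 4 min; Activity was normalised to no-enzyme and no-compound control wells.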
Numbers stand for hits; 0 = inactive; ? = inconclusive; - = not tested or not shown; ! = not confirmed by another sample; [ ] = remark or other dose. The call rests on the fitted dose curve; in most records, active means well fitted curve in the direction sought with a large enough effect; inconclusive means small, poorly fitted or top-dose-only effect, or another doubt; inactive means no such curve, though single readings can be large; an effect the other way counts as inactive or inconclusive.

SMILES	FBPA Giardia inh	Sm TGR block	AmpC inh no detg	AmpC detergent
Cc1cc(Oc2ccc(=O)[nH]n2)nc(Cl)n1	0	0	0	0
COC(=O)C(=Cc1ccccc1[N+](=O)[O-])C(=O)OC	0	7.08µM	0	?
O=C(O)c1ccc(O)cc1O	-	0	0	0
Cc1ccc(NC(=S)c2ccccc2)cc1	0	0	0	0
COc1ccc(-c2nn(-c3ccccc3)cc2C(=O)Nc2cccc(C(=O)O)c2)cc1[N+](=O)[O-]	0	0	3.5µM	0
Cc1ccc2c(Cl)cc(Cl)c(OCC(=O)N3CCOCC3)c2n1	-	0	0	?
O=C(O)Cc1sc(Nc2ccccc2)nc1-c1ccc(Cl)cc1	0	45µM	0	0
CCC(C)[C@H](NC(=O)[C@@H]1Cc2c([nH]c3ccccc23)C2c3ccccc3C(=O)N21)C(=O)NCC1CCCO1 (some centres not stated)	0	0	0	0
O=C(Nc1cccc(S(=O)(=O)N2CCCCCC2)c1)C1CCN(C(=O)c2ccc(Cl)cc2)CC1	-	0	0	0
COc1cccc(C(=O)NN2C(=O)C3C4C=CC(O4)C3C2=O)c1 (configuration not stated)	0	20µM	0	0
O=C(CCl)Nc1cccc(S(=O)(=O)NC2=NCCC2)c1	0	6.3µM	0	0
O=C(NC1=C(Nc2ccc(F)cc2)C(=O)c2ccccc2C1=O)c1ccc(Cl)cc1	?	22.4µM	0	0
O=C1OC(c2ccccc2)=C/C1=C\N1CCOCC1	0	20µM	0	0
COc1ccccc1NC(=O)C1=C(C)NC(=O)NC1c1cccs1 (configuration not stated)	0	0	0	0
CC(=O)Nc1ccc(S(=O)(=O)NNc2cccc(C)c2)cc1	-	14µM	0	0
Cn1c2ccccc2c2cc(C(=O)NNC(=O)CCl)sc21	0	40µM	0	0
CCN1C(=O)[C@H]2[C@@H](c3ccc(-c4ccc(OC)cc4)cc3)N[C@@](C)(C(=O)OC)[C@H]2C1=O	-	0	0	0
O=S1(=O)NC2c3ccccc3CC2O1 (configuration not stated)	0	25µM	0	?
CCCN1C(=O)S/C(=C/c2ccc(N3CCOCC3)o2)C1=O	?	1.41µM	0	0
OCc1ccnc2c(O)cccc12	0[12.9 µM]	14.1µM	0	0
COc1ccc(-c2nc3ccccc3o2)cc1NC(=O)COc1ccc(C(C)(C)C)cc1	-	0	-	0
N#CSCC(=O)c1cccc2ccccc12	0	32µM	0	?
COc1cc(NC(=O)c2cc(Cl)ccc2Cl)ccc1NC(=O)c1cc2ccccc2o1	-	0	-	0
CS(=O)(=O)NCCSCc1ccco1	0	20µM	0	0
N#C/C(=C(/O)CCl)c1nc2ccccc2[nH]1	?	25.1µM	0	0
SMILES	FBPA Giardia inh	Sm TGR block	AmpC inh no detg	AmpC detergent
COc1ccccc1N1CCN(C2CC(=O)N(c3cccc(Cl)c3)C2=O)CC1 (configuration not stated)	0	40µM	0	?
COc1ccc(C(C)=O)c(Oc2ccc(S(=O)(=O)N3CCOCC3)cn2)c1	-	0	0	0
COc1cccc([C@@H]2Oc3ccc(OC)cc3C[C@H]2OC(=O)Nc2cc(OC)c(OC)c(OC)c2)c1	0	-	-	-
C[C@](N)(Cc1ccc(O)c(O)c1)C(=O)O	17.7µM!	22.4µM	?	?
COc1ccc([C@]23Cc4ccccc4C(O2)C2=C(O3)C(=O)c3ccccc3C2=O)cc1	0[12.9 µM]	7.08µM	0[11.4 µM]	?
CC(C)NS(=O)(=O)c1ccc(CCC(=O)NCc2ccco2)cc1	0	45µM	0	0
Cc1ccc(NC(=S)NC2CCSc3ccccc32)cc1C (configuration not stated)	-	0	11.2µM	0
OC(c1ccccc1)C1CN(Cc2ccccc2)CCC1(O)c1ccccc1 (configuration not stated)	0	20µM	0	?
Cc1noc(C)c1C(=O)N1CCC[C@@]2(CCN(C(c3ccccc3)c3ccccc3)C2)C1	0	-	-	-
O=C(c1cccc(S(=O)(=O)N2CCN(c3ccc(F)cc3)CC2)c1)N1CCCC(C(F)(F)F)C1 (configuration not stated)	-	0	?	0
Cc1ccc(/C=C/C(=O)Nc2nnc(C)s2)o1	0	?	0	0
COc1ccc(NC(=O)c2cc(-c3cc(C)cc(C)c3O)n[nH]2)cc1Cl	0	0	11µM	0
Cc1nc(N/N=C/c2ccccc2)nc(N(C)c2ccccc2)c1[N+](=O)[O-]	0	0	0	0
CCc1nnc(NC(=O)c2cc(-c3ccccn3)nc3ccccc23)s1	0	0	0	0
